Reference: the supplement of paper PMC11219838
A number with no mark means an inactive call.

test system: Caenorhabditis elegans L1 (N2); assay: survival and reproduction score of C. elegans L1 (0: 0-10 living worms, 1: 11-20, 2: 21-50, 3: >50, 4: overgrown) (score 0-4); higher = more worms, less nematicidal, active = 1 or less; extreme values may be limits of the assay; conditions: 60 µM; 6 days; temperature: 20 °C
Summary of the method: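 About 20 synchronized C. elegans N2 L1s were added per 96-well well with E. coli HB101 in liquid NGM, and compound was pinned to 60 µM final (0.6% v/v DMSO). Sealed plates were shaken at 200 rpm for 6 days at 20 °C. Survival and reproduction were scored under a dissection microscope as an ordinal score of living worms per well. The scale ran 0 (0–10 worms) to 4 (overgrown, starved), and two biological replicates were averaged.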

SMILES | survival and reproduction score
Cc1cc(OCc2nc(-c3ccc(NC(=O)c4ccc5c(c4)OCO5)cc3)no2)ccc1Cl | 4
CC(=O)Nc1ccc(NC(=O)c2ccccc2-c2nc(-c3cccc(C)c3)no2)cc1 | 4
Cc1ccc(NC(=O)CSc2nnc(-c3ccco3)o2)cc1Br | 4
Brc1ccccc1-c1nc(-c2ccccc2)no1 | 0 (active)
Ic1ccccc1-c1nc(-c2cccnc2)no1 | 3.5
c1ccc(-c2noc(COc3ccc4c(c3)CCCC4)n2)cc1 | 4
O=C(Nc1cccnc1)c1ccccc1-c1nc(-c2ccc(Cl)cc2)no1 | 4
COc1ccc(Cl)cc1-c1noc(COc2ccccc2)n1 | 4
O=C(CSc1nnc(-c2cccc3ccccc23)o1)Nc1cccc(F)c1 | 4
O=C(CSc1nnc(-c2cccc(F)c2)o1)Nc1ccccc1C(=O)c1ccccc1 | 4
Cc1ccc(-c2noc(-c3ccc(C)cc3C)n2)cc1 | 4
COc1ccc(Cl)cc1-c1nc(-c2ccccc2C)no1 | 4
O=C(CSc1nnc(-c2ccc(Cl)cc2)o1)Nc1nccs1 | 4
C(=C\c1ccccc1)/CSc1nnc(-c2ccncc2)o1 | 4
CCOc1nc(C)ccc1-c1noc(-c2ccccc2F)n1 | 4
Cc1cc(C)c(CSc2nnc(-c3ccccc3)o2)c(C)c1 | 4
Cc1cccc(-c2noc(COc3ccc(C)cc3C)n2)c1 | 4
Cc1ccc(-c2noc(COc3ccccc3C)n2)cc1 | 4
CCn1c(SCc2nnc(-c3ccccc3)o2)nnc1-c1ccco1 | 4
COc1cccc(-c2noc(COc3cccc(C)c3C)n2)c1 | 2

SMILES | survival and reproduction score
COc1ccccc1-c1nnc(SCc2ccc(C#N)cc2)o1 | 4
FC(F)(F)c1cccc(-c2noc(-c3ccc4c(c3)OCO4)n2)c1 | 4
Fc1ccc(OCc2nc(-c3ccccc3)no2)cc1 | 3.5
CCOc1nc(C)ccc1-c1noc(-c2cccc(C)c2)n1 | 4
Cc1cc(OC(C)c2nc(-c3ccccn3)no2)ccc1Cl (centres undefined) | 2
O=C(CSc1nnc(-c2ccc(Cl)cc2)o1)NCc1ccccc1 | 4
CCOc1ccccc1-c1nnc(SCc2ccccc2)o1 | 4
COc1ccc(-c2noc(-c3cccc(C)c3)n2)cc1 | 0 (active)
Fc1ccc(-c2noc(-c3ccc(Cl)cc3)n2)cc1 | 1 (active)
O=C(CSc1nnc(-c2ccc(Cl)cc2)o1)Nc1ccccc1C(F)(F)F | 4
COc1ccc(-c2nnc(SCC(=O)Nc3ccc(Cl)cc3C)o2)cc1 | 4
Clc1ccccc1-c1noc(-c2ccncc2)n1 | 4
COc1cccc(-c2noc(-c3ccccc3C)n2)c1 | 0.5 (active)
COc1ccccc1-c1nc(-c2ccc(Br)cc2)no1 | 4
O=C(CSc1nnc(-c2ccccc2)o1)NCc1ccccc1 | 4
CCCCc1ccc(-c2nc(-c3cccnc3)no2)cc1 | 0 (active)
COc1ccc(-c2nnc(SCc3ccc(Cl)cc3Cl)o2)cc1 | 4
COc1ccccc1NC(=O)CSc1nnc(-c2cccc3ccccc23)o1 | 4
CC(C)(C)c1ccc(-c2nnc(SCC(=O)c3ccc(F)cc3)o2)cc1 | 4
